Hit rate of the full screen: of about 340,000 compounds, about 2,100 (0.62%) were called active. These entries were drawn from the full list. Entries with a potency or affinity are not part of this list. Unmarked numbers belong to inactive results.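 Rule for the calls: active = first-screen hits whose inhibition reached a set limit at any dose in the follow-up dose series; inconclusive = inhibition above the set first-screen limit but never retested; inactive = the rest.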

In the assay the target is Rac GTPase-activating protein 1 (Homo sapiens) (UniProt Q9H0H5). Briefly: blockers of MgcRacGAP-driven Rac1 GTP hydrolysis – biochemical, ADP Hunter fluorescence, primary and confirmatory, confirmation (AID 624330).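 Note: fluorescence reports GDP produced by GAP-driven GTP hydrolysis.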 As to conditions: MgcRacGAP-stimulated Rac1 GTP hydrolysis, at 30 µM, stronger effect = higher value, GST-tagged Rac1 F28L mutant substrate.
Rac GTPase-activating protein 1 (Homo sapiens), sequence (Q9H0H5 whole entry, looked up): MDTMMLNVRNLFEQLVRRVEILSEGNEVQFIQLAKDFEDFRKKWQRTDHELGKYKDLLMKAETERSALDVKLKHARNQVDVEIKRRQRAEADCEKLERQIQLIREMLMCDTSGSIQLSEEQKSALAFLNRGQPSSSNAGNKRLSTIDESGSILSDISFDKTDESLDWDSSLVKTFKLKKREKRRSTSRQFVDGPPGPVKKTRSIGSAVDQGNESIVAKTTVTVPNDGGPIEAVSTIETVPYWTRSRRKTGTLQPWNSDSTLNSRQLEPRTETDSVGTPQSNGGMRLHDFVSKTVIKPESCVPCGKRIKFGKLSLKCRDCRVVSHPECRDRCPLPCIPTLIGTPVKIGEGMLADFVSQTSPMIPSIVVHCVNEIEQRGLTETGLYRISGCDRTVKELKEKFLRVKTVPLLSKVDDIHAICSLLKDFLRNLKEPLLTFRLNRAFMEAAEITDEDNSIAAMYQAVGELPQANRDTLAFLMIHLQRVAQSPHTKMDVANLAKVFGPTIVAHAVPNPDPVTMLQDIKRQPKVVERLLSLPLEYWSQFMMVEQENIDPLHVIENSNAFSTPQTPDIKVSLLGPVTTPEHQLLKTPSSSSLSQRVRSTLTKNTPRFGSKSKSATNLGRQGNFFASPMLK
For the compound `Cc1cccc(C(C)Nc2ccc([N+](=O)[O-])cn2)c1` (stereo not given), the inhibition was 1.95%.
Under `COC(=O)c1ccc(/C=C/C(=O)c2ccc(OC)cc2)cc1` stands 4.33%.
The result for `COc1ccc(/C=C/C(=O)c2ccc(O)cc2)cc1` reads 4.28%; that for `CCn1cc(C(=O)N2CCN(c3ccc(OC)cc3)CC2)c2cc(OC)c(OC)cc2c1=O`, 18.7%; that for `CC(C)c1nnc(NC(=O)c2cccc(-n3cnnn3)c2)s1`, 10.5%.
The result for `Cc1ccc(C2=NN=C(NC(=O)CSc3nnc4c5ccccc5n(C)c4n3)SC2)cc1` reads 28.8%; that for `Cc1cc(C)nc(SCC(=O)NC2=NN=C(c3ccc(Br)cc3)CS2)n1`, 27.2%.
`COc1ccc2nc(/C(C#N)=C\c3ccc(Oc4ccc([N+](=O)[O-])cn4)cc3)[nH]c2c1`: the inhibition was 5.92%.
The result for `Cc1cccc(N2C(=O)Cc3ccccc3C2=O)c1` reads 8.26%; that for `Cc1ccc(C(c2nnnn2C2CCCC2)N2CCN(c3nc4ccccc4s3)CC2)cc1` (stereo not given), 4.8%; that for `Cc1ccc(OCC(=O)N/N=C\c2cccn2C)c([N+](=O)[O-])c1`, 1.92%.
Turning to `COc1ccc(N2CCN(Cc3nc4cc(Cl)ccc4c(=O)[nH]3)CC2)cc1`, the inhibition is 15.2%.
Under `COc1ccc2nc3cc(Cl)ccc3c(Nc3cc(C(C)C)c(O)cc3C)c2c1` stands 7.74%; under `CCOc1ccc(N2C(=O)CC(Cc3cc(C)cc(C)c3)C2=O)cc1` (stereo not given), 7.28%.
Turning to `Cc1ccc(N=Nc2ccc(O)cc2)c(Br)c1`, the inhibition was 14.6%.
The result for `Cc1ccc(N=C(N)N=C(N)N)cc1` reads 16.3%; that for `CC(=O)C1C(c2cccc(F)c2)c2c(n[nH]c2C)CC1(C)O` (stereo not given), 9.67%.
The result for `CCC(=O)N1N=C(c2cccc(NS(C)(=O)=O)c2)CC1c1cccs1` (stereo not given) reads 11.9%; that for `COc1cc(NCc2ccccc2)c2ncn(Cc3ccccc3)c2c1`, 6.64%; that for `CCn1cc(C(=O)Nc2ccc(NC(=O)c3ccco3)cc2)c(=O)c2ccc(C)nc21`, 0.62%.
Under `Cc1cc(C(=O)CN2C(=O)NC3(CCCCC3)C2=O)c(C)n1Cc1ccc2c(c1)OCO2` stands 0.78%; under `S=c1[nH]cc(-c2ccccc2)n1-c1cccc(Cl)c1`, 6.88%.
For the compound `Cc1[nH]n(-c2cccc([N+](=O)[O-])c2)c(=O)c1-c1ccccc1`, the inhibition is 8.04%.
Consider `Nc1c(-c2cccc(Cl)c2)cnn1-c1ccccc1`, for which the inhibition was 20.3%.
The result for `Nc1c(-c2ccccc2)cnn1-c1cccc([N+](=O)[O-])c1` reads 5.5%; that for `COc1c[nH]n(-c2ccccc2)c(=O)c1=O`, 5.24%; that for `O=c1c(N=Nc2ccccc2)c[nH]n1-c1ccccc1`, -5.5%.
`COC(=O)c1ccsc1NC(=O)c1ccco1`: the inhibition is 6.38%.
The result for `COc1cc(C(=O)COC(=O)c2ccncc2)cc(OC)c1OC` reads 4.46%.
As for `Cc1cc(C(=O)C(=O)N(C)C)c(C)n1-c1ccc(Cl)c(Cl)c1`, the inhibition is 14.3%.
The result for `CC1CN(C(=O)c2ccc(NS(=O)(=O)c3cccc(Cl)c3)cc2)CC(C)O1` (stereo not given) reads 5.38%; that for `NS(=O)(=O)c1ccc(N=Cc2c(O)n(-c3nccs3)c(=O)c3ccccc23)cc1`, 1.11%.
The result for `Cc1ccc(NC(=O)N/C=C/c2ccco2)c(C)c1` reads 7.78%.
The result for `CNC(=S)N1CCc2sccc2C1C` (stereo not given) reads 9.43%; that for `N#Cc1c2ccc(OCC(=O)NCc3ccco3)cc2n2ccccc12`, 8.65%; that for `CCOC(=O)Cc1csc(NC(=O)/C=C/c2ccco2)n1`, 7.86%.
Turning to `CN(C)c1nc2ccccc2c(N)c1-c1ccccc1`, the inhibition was 31%.
Under `Nc1c2ccccc2nc2ccccc12` stands 12.6%; under `CC1(C)CC(NC(=O)C2CCC(=O)N(Cc3ccccc3F)C2)CC(C)(C)C1` (stereo not given), 6.51%.
Take `Cc1cc(C)c(S(=O)(=O)NC(C)C)c(C)c1-n1cnnn1`: the inhibition is 4.49%.
The result for `Cc1cc(C)c(S(N)(=O)=O)c(C)c1-n1cnnn1` reads 1.87%.
The result for `COc1ccc(-c2nn(-c3ccccc3)cc2/C=N/NC(=S)NC(C)C)cc1OC` reads 7.12%; that for `CCOC(=O)C1CCN(C(=O)c2cc(S(=O)(=O)N3CCCCC3)ccc2C)CC1`, -9.49%.
The result for `CN(C)c1ccc(NC(=O)CSc2nc(C3CC3)nc3ccccc23)cc1` reads -1.11%; that for `CC(C)c1nc(SCC(=O)Nc2ccc(N3CCOCC3)cc2)c2ccccc2n1`, 9.39%.
For `COCCn1c(SCC(=O)c2ccc3c(c2)OCCO3)nnc1-c1ccco1`, the inhibition is 8.82%.
Under `O=C1NC(=O)N(c2ccccc2)C1=O` stands 10%; under `O=C(O)COc1ccccc1/C=N/NC(=O)Cc1ccccc1`, 9.01%; under `CC(C)Cc1nc2sc3c(c2c(=O)n1N)CC(C)(C)OC3`, -0.31%.
In the case of `Oc1ccc(C[C@H]2CNC(=S)N2CC2CCCN2C[C@H](Cc2ccc(O)cc2)N2C[C@H](Cc3ccccc3)N(CCc3ccccc3)C2=S)cc1` (stereo not given in full), the inhibition was 10.5%.
Turning to `Cc1cc2c(cc1S(=O)(=O)N1CC(C)CC(C)C1)OCC(=O)N2` (stereo not given), the inhibition is 1.63%.
Turning to `Cc1c(NC(=O)C(C)OC(=O)/C=C/c2ccccc2)c(=O)n(-c2ccccc2)n1C` (stereo not given), the inhibition is 2.8%.
Under `COc1cc(/C=C/C(=O)OCC(=O)Nc2c(C)n(C)n(-c3ccccc3)c2=O)cc(OC)c1OC` stands -6.63%; under `COc1cc(/C=C/C(=O)OCC(=O)Nc2c(C)n(C)n(-c3ccccc3)c2=O)ccc1OCC#N`, 3.82%; under `COc1cccc(/C=C/C(=O)OC(C)C(=O)Nc2c(C)n(C)n(-c3ccccc3)c2=O)c1` (stereo not given), 1.46%.
Under `CCCCCCn1c(CN2CCN(C)CC2)nc2c1c(=O)n(C)c(=O)n2C` stands 0.38%; under `CCOC(=O)Cc1csc(NC(=O)CSc2nc(N)c3c(C)c(C)sc3n2)n1`, -6.82%; under `O=C(CSc1nc2ccccc2o1)NCC1CCCO1` (stereo not given), 5.06%.
Under `CCC(c1nnnn1Cc1ccc(OC)cc1)N1CCN(c2ccc(OC)cc2)CC1` (stereo not given) stands 24.3%.
Consider `Cc1cc2oc(=O)cc(CSc3nc(N)cc(N)n3)c2cc1C(C)C`, for which the inhibition was 11.9%.
